From publication PMC7862700, “An all-to-all approach to the identification of sequence-specific readers for epigenetic DNA modifications on cytosine” come the findings set out here.

Assay in all cases: DAPPL (digital affinity profiling via proximity ligation, sequencing); 10 mM Tris-HCl pH 7.5, 50 mM NaCl, 1 mM DTT, 4% glycerol, room temperature, 30 min; GST-TFs on glutathione beads, 16-mer random dsDNA library, 0.1% formaldehyde crosslink after washing; high values mean tight binding
What all share (details): protein: recombinant; tags: N-terminal GST; dsDNA, one strand shown

In experiment [1] the target is T1, ERF (Homo sapiens, UniProt P50548 1-548).
T1 sequence: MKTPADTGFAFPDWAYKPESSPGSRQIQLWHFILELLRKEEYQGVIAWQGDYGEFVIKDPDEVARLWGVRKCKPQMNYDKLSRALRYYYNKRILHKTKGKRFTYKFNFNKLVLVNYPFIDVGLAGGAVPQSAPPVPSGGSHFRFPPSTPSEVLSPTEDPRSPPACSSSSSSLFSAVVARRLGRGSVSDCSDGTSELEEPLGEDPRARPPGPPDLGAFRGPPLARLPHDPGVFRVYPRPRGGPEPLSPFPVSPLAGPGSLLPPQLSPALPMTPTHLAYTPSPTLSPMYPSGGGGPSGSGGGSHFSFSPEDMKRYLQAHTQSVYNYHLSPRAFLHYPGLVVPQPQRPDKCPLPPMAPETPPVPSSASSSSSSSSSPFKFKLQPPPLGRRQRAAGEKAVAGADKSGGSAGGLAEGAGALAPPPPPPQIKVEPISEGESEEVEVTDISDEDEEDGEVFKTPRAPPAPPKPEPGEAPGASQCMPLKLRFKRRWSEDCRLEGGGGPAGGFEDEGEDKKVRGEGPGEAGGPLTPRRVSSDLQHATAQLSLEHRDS
The gist of the method:
(§1)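 Pools were built from human transcription factors expressed in yeast as GST fusions, captured on glutathione beads and DNA-barcoded, along with a tag-only sample. Incubation with 200 nmole of a 16-mer random double-stranded DNA library lasted 30 min at room temperature in Tris/NaCl/DTT/glycerol buffer, and was followed by washing, 0.1% formaldehyde crosslinking, proximity ligation, PCR amplification and Illumina NextSeq500 sequencing. Binding signal is the quotient of each hexamer's read frequency for a factor and its frequency for the tag-only sample.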

The target of experiment [2] is T2, ETV3L (Homo sapiens, UniProt Q6ZN32 1-361).
T2 sequence: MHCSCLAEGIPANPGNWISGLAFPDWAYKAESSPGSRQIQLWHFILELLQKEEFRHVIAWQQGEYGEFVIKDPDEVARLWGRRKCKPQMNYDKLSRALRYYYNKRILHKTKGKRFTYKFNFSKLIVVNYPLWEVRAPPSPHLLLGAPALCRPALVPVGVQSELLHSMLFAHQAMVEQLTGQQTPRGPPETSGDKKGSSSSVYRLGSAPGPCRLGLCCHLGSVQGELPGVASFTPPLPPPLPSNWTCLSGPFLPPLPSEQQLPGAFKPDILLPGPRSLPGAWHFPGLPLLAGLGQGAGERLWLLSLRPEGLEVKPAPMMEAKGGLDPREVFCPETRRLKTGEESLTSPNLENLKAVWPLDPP
The gist of the method: as §1

For experiment [3], the target named is T3, ETS2 (Homo sapiens, UniProt P15036 1-469).
T3 sequence: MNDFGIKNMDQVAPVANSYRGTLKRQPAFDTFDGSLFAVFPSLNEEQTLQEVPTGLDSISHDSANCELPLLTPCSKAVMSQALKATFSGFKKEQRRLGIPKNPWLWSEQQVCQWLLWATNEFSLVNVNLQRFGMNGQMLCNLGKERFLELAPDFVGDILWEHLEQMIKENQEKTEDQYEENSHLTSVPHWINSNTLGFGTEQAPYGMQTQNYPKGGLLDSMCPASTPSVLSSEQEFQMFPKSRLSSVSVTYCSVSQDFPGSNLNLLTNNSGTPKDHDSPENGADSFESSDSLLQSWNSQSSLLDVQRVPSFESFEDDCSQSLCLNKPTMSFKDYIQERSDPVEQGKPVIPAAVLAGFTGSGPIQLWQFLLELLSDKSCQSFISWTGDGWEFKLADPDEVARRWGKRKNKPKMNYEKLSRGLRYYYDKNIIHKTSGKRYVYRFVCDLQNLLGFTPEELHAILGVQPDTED
An outline of the steps:
as §1

The target of experiment [4] is T4, SPDEF (Homo sapiens, UniProt O95238 1-335).
T4 sequence: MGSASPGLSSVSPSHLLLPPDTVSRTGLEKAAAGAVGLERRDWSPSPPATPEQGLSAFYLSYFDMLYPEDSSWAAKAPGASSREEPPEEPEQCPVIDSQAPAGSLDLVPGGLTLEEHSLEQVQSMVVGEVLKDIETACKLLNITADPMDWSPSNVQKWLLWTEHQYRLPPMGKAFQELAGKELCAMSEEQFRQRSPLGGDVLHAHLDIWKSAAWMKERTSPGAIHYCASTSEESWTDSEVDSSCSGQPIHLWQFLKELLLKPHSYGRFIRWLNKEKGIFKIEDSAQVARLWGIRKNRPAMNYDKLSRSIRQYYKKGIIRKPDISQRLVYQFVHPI
The gist of the method:
as §1

For experiment [5], the target named is T5, ETV7 (Homo sapiens, UniProt Q9Y603 1-341).
T5 sequence: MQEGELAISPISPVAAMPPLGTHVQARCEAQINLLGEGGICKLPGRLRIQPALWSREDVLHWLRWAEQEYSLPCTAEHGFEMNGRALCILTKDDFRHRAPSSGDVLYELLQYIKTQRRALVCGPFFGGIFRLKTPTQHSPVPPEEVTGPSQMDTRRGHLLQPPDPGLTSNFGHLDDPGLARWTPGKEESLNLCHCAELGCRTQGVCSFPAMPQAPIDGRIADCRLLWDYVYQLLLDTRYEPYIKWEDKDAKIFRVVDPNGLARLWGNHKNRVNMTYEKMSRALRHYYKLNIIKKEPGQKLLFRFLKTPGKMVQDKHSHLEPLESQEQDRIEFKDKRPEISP
The gist of the method: as §1

Experiment [6] deals with T6, ELF5 (Homo sapiens, UniProt Q9UKW6-2 1-255).
T6 sequence: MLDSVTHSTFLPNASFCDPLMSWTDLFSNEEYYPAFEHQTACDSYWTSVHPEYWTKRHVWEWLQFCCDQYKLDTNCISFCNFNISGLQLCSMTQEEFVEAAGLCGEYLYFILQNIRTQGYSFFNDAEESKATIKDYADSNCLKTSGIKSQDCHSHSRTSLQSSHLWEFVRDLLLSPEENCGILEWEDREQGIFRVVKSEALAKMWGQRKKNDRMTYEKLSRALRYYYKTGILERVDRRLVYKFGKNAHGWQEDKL
The gist of the method: as §1

Experiment [7] concerns the target T7, ETV3 (Homo sapiens, UniProt P41162-2 1-143).
T7 sequence: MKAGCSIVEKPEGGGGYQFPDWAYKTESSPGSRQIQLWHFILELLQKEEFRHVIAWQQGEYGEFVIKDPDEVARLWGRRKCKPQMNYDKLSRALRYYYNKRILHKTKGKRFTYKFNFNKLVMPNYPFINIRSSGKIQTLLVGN
An outline of the steps: as §1

Experiment [8] concerns the target ETV6 (Homo sapiens, UniProt P41212 1-452). The gist of the method: as §1

Chain of ETV6 (P41212 whole entry): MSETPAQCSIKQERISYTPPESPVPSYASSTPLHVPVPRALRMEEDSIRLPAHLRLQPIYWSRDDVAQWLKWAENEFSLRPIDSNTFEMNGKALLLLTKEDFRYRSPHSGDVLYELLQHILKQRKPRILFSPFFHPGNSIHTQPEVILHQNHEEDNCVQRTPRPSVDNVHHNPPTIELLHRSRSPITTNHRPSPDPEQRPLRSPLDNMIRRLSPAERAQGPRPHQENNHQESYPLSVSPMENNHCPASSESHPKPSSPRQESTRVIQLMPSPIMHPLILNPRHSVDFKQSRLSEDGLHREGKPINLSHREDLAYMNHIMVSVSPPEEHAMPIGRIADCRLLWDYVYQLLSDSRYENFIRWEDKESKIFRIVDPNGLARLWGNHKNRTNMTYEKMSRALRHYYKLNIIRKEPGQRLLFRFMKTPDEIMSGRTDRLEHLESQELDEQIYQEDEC

Regarding AAGATT, the binding signal in experiment [1] is 1.1 fold enrichment (6-mer frequency, TF over GST control); in experiment [2], 1.18 fold enrichment (6-mer frequency, TF over GST control); in experiment [3] it was 1.18 fold enrichment (6-mer frequency, TF over GST control); in experiment [4], 1.16 fold enrichment (6-mer frequency, TF over GST control); in experiment [5] it was 1.16 fold enrichment (6-mer frequency, TF over GST control); in experiment [6], 1.14 fold enrichment (6-mer frequency, TF over GST control). The binding signal in experiment [7] is 1.14 fold enrichment (6-mer frequency, TF over GST control); in experiment [8] it was 1.19 fold enrichment (6-mer frequency, TF over GST control).

Take GATATA: the binding signal in experiment [1] is 1.15 fold enrichment (6-mer frequency, TF over GST control); in experiment [2] it was 1.18 fold enrichment (6-mer frequency, TF over GST control); in experiment [3] it was 1.16 fold enrichment (6-mer frequency, TF over GST control); in experiment [4], 1.32 fold enrichment (6-mer frequency, TF over GST control); in experiment [5] it was 1.1 fold enrichment (6-mer frequency, TF over GST control); in experiment [6], 1.13 fold enrichment (6-mer frequency, TF over GST control). Also, the binding signal in experiment [7] was 1.09 fold enrichment (6-mer frequency, TF over GST control); in experiment [8] it was 1.12 fold enrichment (6-mer frequency, TF over GST control).

As to AATTGC, the binding signal in experiment [1] was 1.43 fold enrichment (6-mer frequency, TF over GST control); in experiment [2], 1.35 fold enrichment (6-mer frequency, TF over GST control); in experiment [3], 1.37 fold enrichment (6-mer frequency, TF over GST control); in experiment [4] it was 1.27 fold enrichment (6-mer frequency, TF over GST control); in experiment [5] it was 1.38 fold enrichment (6-mer frequency, TF over GST control); in experiment [6], 1.38 fold enrichment (6-mer frequency, TF over GST control). In addition, the binding signal is 1.35 fold enrichment (6-mer frequency, TF over GST control) in experiment [7] and 1.43 fold enrichment (6-mer frequency, TF over GST control) in experiment [8].

Consider ATGCGA, for which the binding signal in experiment [1] was 1.16 fold enrichment (6-mer frequency, TF over GST control); in experiment [2], 1.24 fold enrichment (6-mer frequency, TF over GST control); in experiment [3], 1.19 fold enrichment (6-mer frequency, TF over GST control); in experiment [4] it was 1.18 fold enrichment (6-mer frequency, TF over GST control); in experiment [5] it was 1.28 fold enrichment (6-mer frequency, TF over GST control); in experiment [6], 1.16 fold enrichment (6-mer frequency, TF over GST control). The binding signal in experiment [7] is 1.32 fold enrichment (6-mer frequency, TF over GST control); in experiment [8], 1.23 fold enrichment (6-mer frequency, TF over GST control).

As for CCTCAG, the binding signal in experiment [1] was 1.35 fold enrichment (6-mer frequency, TF over GST control); in experiment [2] it was 1.27 fold enrichment (6-mer frequency, TF over GST control); in experiment [3], 1.25 fold enrichment (6-mer frequency, TF over GST control); in experiment [4], 1.1 fold enrichment (6-mer frequency, TF over GST control); in experiment [5] it was 1.1 fold enrichment (6-mer frequency, TF over GST control); in experiment [6], 1.14 fold enrichment (6-mer frequency, TF over GST control). For the same sequence, the binding signal in experiment [7] is 1.17 fold enrichment (6-mer frequency, TF over GST control); in experiment [8] it was 1.15 fold enrichment (6-mer frequency, TF over GST control).

In the case of ATGTTT, the binding signal was 1.46 fold enrichment (6-mer frequency, TF over GST control) in experiment [1]; 1.48 fold enrichment (6-mer frequency, TF over GST control) in experiment [2]; 1.29 fold enrichment (6-mer frequency, TF over GST control) in experiment [3]; 1.37 fold enrichment (6-mer frequency, TF over GST control) in experiment [4]; 1.46 fold enrichment (6-mer frequency, TF over GST control) in experiment [5]; 1.47 fold enrichment (6-mer frequency, TF over GST control) in experiment [6]. Further, the binding signal in experiment [7] is 1.47 fold enrichment (6-mer frequency, TF over GST control); in experiment [8], 1.47 fold enrichment (6-mer frequency, TF over GST control).

With TGGGAT, the binding signal is 1.05 fold enrichment (6-mer frequency, TF over GST control) in experiment [1]; 1.15 fold enrichment (6-mer frequency, TF over GST control) in experiment [2]; 1.17 fold enrichment (6-mer frequency, TF over GST control) in experiment [3]; 1.17 fold enrichment (6-mer frequency, TF over GST control) in experiment [4]; 1.15 fold enrichment (6-mer frequency, TF over GST control) in experiment [5]; 1.2 fold enrichment (6-mer frequency, TF over GST control) in experiment [6]. In addition, the binding signal in experiment [7] is 1.18 fold enrichment (6-mer frequency, TF over GST control); in experiment [8], 1.23 fold enrichment (6-mer frequency, TF over GST control).
